Compound activity: PubChem BioAssay, Johns Hopkins Ion Channel Center
This is a sample that favours compounds with a hit; in the whole collection about 1.6% have one here.
KCNQ2 enhance = potentiators of rat KCNQ2 potassium channel | CHO-K1 KCNQ2, FluxOR thallium flux fluorescence; hits give high values | actives 0.54% (n = 310,000) | O88943 | AID 2239 | B-score at 10 µM;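 active means fluorescence ratio B-score at least 3 SD of library B-scores, with initial fluorescence B-score within 3 of them, cut at about 5.3 in these data; same plate scores as AID 2156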;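 further: B-score of peak minus minimum over baseline fluorescence ratio after K+ and Tl+ stimulus; positive B-score means potentiation of KCNQ2 with more thallium influx and brighter signal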
KCNQ2 inh = inhibitors of rat KCNQ2 potassium channel; CHO-K1 KCNQ2, FluxOR thallium flux, 20 min; hits give low values; B-score at 10 µM; actives 1.1% (n = 310,000);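 active means fluorescence ratio B-score at most minus 3 library SDs, with starting brightness B-score within 2 library SDs, cut at about -5.5 in these data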
Active calls of the source: *.

What do the screens show for `COc1ccc(-c2csc(N=C(N)N)n2)cc1`?
KCNQ2 enhance: 1.3; KCNQ2 inh: inactive

What do the screens show for `Cc1[nH]n(-c2ccccc2)c(=O)c1C(=O)c1ccccc1`?
KCNQ2 inh: inactive

What do the screens show for `COc1cccc(-n2cc(CNC(=O)C3CCC(=O)N(C4CC4)C3)cn2)c1` (configuration not stated)?
KCNQ2 enhance: 0.86; KCNQ2 inh: inactive

How did C/C(CC(C)C)=N\NS(=O)(=O)c1ccc(C)c([N+](=O)[O-])c1 do in these assays?
KCNQ2 inh: inactive

What do the screens show for `Cc1ccc(-n2c(C)n[nH]c2=S)cc1C`?
KCNQ2 inh: inactive

How did Cc1onc(-c2ccccc2Cl)c1C(=O)OCC(=O)N1CCN(c2ccccc2)CC1 do in these assays?
KCNQ2 enhance: 0.01; KCNQ2 inh: inactive

How did CCOC(=O)c1sc(NC(=S)NC(=O)c2ccco2)nc1C do in these assays?
KCNQ2 enhance: 5.7*; KCNQ2 inh: inactive

What do the screens show for `COc1cc(/C=C(/C(=O)c2cccs2)c2nc3ccccc3[nH]2)cc(OC)c1O`?
KCNQ2 enhance: -6.1; KCNQ2 inh: -6.1*

Results for O=C(CCCCCCC(=O)NCc1ccccc1)NCc1ccccc1 ?
KCNQ2 enhance: 0.55; KCNQ2 inh: inactive

What do the screens show for `O=C(NCCO)/C(=C/c1ccc2c(c1)OCO2)NC(=O)c1ccc(Br)cc1`?
KCNQ2 inh: inactive

What do the screens show for `Cn1nccc1NC(=O)COCC(=O)O`?
KCNQ2 enhance: 0.43; KCNQ2 inh: inactive

Results for COC(=O)c1sccc1NC(=O)Nc1cccc(F)c1 ?
KCNQ2 enhance: 1.7; KCNQ2 inh: inactive

What do the screens show for `CN(Cc1cccnc1)Cc1c(C(=O)N2CCc3ccccc3C2)nc2ccc(Cl)cn12`?
KCNQ2 inh: inactive

Results for CCc1ccc(OCC(=O)Nc2ccc3c(c2)OCCO3)cc1 ?
KCNQ2 inh: inactive

Results for Cc1ccc(NC(=O)[C@H](Cc2c[nH]c3ccccc23)NC(=O)[C@@H]2Cc3ccccc3CN2)c(C)c1 ?
KCNQ2 enhance: -6.7; KCNQ2 inh: -6.7*

How did N=c1n(Cc2ccccc2)c2ccccc2n1CC(O)COc1ccc(Cl)cc1Cl (configuration not stated) do in these assays?
KCNQ2 enhance: -6; KCNQ2 inh: -6*

How did CCC(=O)NC(=S)NNC(=O)c1ccccc1[N+](=O)[O-] do in these assays?
KCNQ2 inh: inactive

How did COCCOCCn1c(/C=C/c2ccccc2)nc2ccccc21 do in these assays?
KCNQ2 inh: inactive

How did CCCNC(=O)c1ccccc1NC(=O)c1ccccc1N(C)S(=O)(=O)c1ccccc1 do in these assays?
KCNQ2 inh: inactive

How did NNc1nc2c(F)cccc2s1 do in these assays?
KCNQ2 inh: inactive

Results for COC(=O)C(CC(=O)c1ccc(Br)cc1)n1nc(C)cc1C (configuration not stated) ?
KCNQ2 enhance: 0.49; KCNQ2 inh: inactive

Results for Cc1ccc(CNCc2ccccc2Cl)cc1 ?
KCNQ2 inh: inactive

Results for O=C(NCC1CCCC(CNC(=O)N2CCc3ccccc32)C1)N1CCc2ccccc21 (configuration not stated) ?
KCNQ2 enhance: -5.8; KCNQ2 inh: -5.8*

How did CCN(CC)S(=O)(=O)c1cc(NC(=O)CN2C(=O)NC3(CCCc4ccccc43)C2=O)ccc1C (configuration not stated) do in these assays?
KCNQ2 enhance: -5.8; KCNQ2 inh: -5.8*

How did Cc1ccc2nccc(C(=O)N3CCCC(N4CCN(c5ccc(F)cc5)CC4)C3)c2c1 (configuration not stated) do in these assays?
KCNQ2 enhance: -6.5; KCNQ2 inh: -6.5*

What do the screens show for `O=C(Nc1ccccc1Cl)c1cc[n+]([O-])cc1`?
KCNQ2 enhance: 1; KCNQ2 inh: inactive

What do the screens show for `O=C(NCCCN1CCCC1=O)c1cc(-c2ccc3c(c2)OCO3)nc2ccccc12`?
KCNQ2 inh: inactive

Results for CC1=CC(C)(C)NC(=S)N1c1ccc(C)c(C)c1 ?
KCNQ2 enhance: 0.02; KCNQ2 inh: inactive

How did Oc1ccc(-c2nc(-c3ccc(O)c(O)c3)cs2)cc1 do in these assays?
KCNQ2 enhance: -5.6; KCNQ2 inh: -5.6*

How did CCCCCCCNC(=O)CN1N=C(c2ccc(C)cc2)CCC1=O do in these assays?
KCNQ2 inh: inactive

What do the screens show for `O=C(c1cc(-c2cccnc2)nc2ccccc12)N1CCCc2ccccc21`?
KCNQ2 inh: inactive

How did O=C(Nc1cccc(-c2csc(Nc3cccc(C(F)(F)F)c3)n2)c1)c1ccccc1 do in these assays?
KCNQ2 enhance: 1.3; KCNQ2 inh: inactive

Results for Cc1ccc(CNC(=O)c2nnn(CC(=O)Nc3cccc(C)c3C)c2N)cc1 ?
KCNQ2 inh: inactive

Results for COc1cccc(NC(=O)c2cc(-c3ccc(OC)cc3OC)nc3ccccc23)c1 ?
KCNQ2 enhance: -6.4; KCNQ2 inh: -6.4*

How did Cc1ccc(NC(=O)CN2CCN(Cc3ccccc3)CC2)cc1F do in these assays?
KCNQ2 enhance: 0.11; KCNQ2 inh: inactive

How did CC(=O)Nc1ccc(S(=O)(=O)N2CCN(c3nc4ccccc4n3CC(C)C)CC2)cc1 do in these assays?
KCNQ2 inh: inactive

Results for O=C(CSc1nncs1)N1c2ccccc2Sc2ccccc21 ?
KCNQ2 enhance: 1; KCNQ2 inh: inactive

How did CN(C)CCN(C(=O)c1ccc2c(c1)CCCC2)c1nc2cc3c(cc2s1)OCCO3 do in these assays?
KCNQ2 enhance: -7.8; KCNQ2 inh: -7.8*

How did CCOc1cc(C(=O)N[C@@H](C)C(=O)N2CCC3(CC2)NCCc2[nH]cnc23)cc(OCC)c1OCC do in these assays?
KCNQ2 inh: inactive

Results for CC(C)CCN(C(=S)Nc1cccc(C(F)(F)F)c1)C(C)c1ccccn1 (configuration not stated) ?
KCNQ2 enhance: -6.1; KCNQ2 inh: -6.1*

What do the screens show for `CCN(CC)CCNC(=O)c1c(C)n(-c2ccccc2)c2cc(Br)c(OC)cc12`?
KCNQ2 enhance: -5.8; KCNQ2 inh: -5.8*

How did CC12CCC(=O)N1C(C(=O)N1CCN(S(=O)(=O)c3ccc(Br)cc3Cl)CC1)CS2 (configuration not stated) do in these assays?
KCNQ2 inh: inactive

How did CCN(CC(=O)NCc1cccs1)S(=O)(=O)c1ccc(F)c(F)c1F do in these assays?
KCNQ2 enhance: 0.25; KCNQ2 inh: inactive

Results for Cc1ccc(S(=O)(=O)Nc2nc3ccccc3nc2Nc2cccc(S(=O)(=O)N3CCCC3)c2)cc1 ?
KCNQ2 inh: inactive

What do the screens show for `NNC(=O)c1sccc1OCc1ccc(Cl)cc1Cl`?
KCNQ2 enhance: 3.8; KCNQ2 inh: inactive

How did CC(C)Cc1ccccc1O do in these assays?
KCNQ2 enhance: 0.73; KCNQ2 inh: inactive

Results for COc1ccc(N=C2S/C(=C\c3ccc(Cl)c([N+](=O)[O-])c3)C(=O)N2CCN(C)C)cc1 ?
KCNQ2 enhance: -5.6; KCNQ2 inh: -5.6*

What do the screens show for `O=C(COc1ccc2c(c1)OCO2)Nc1nncs1`?
KCNQ2 enhance: 0.16; KCNQ2 inh: inactive

Results for CN1c2ccccc2C(C)(C)C12C=Nc1c(ccc3ccccc13)O2 (configuration not stated) ?
KCNQ2 enhance: -5.7; KCNQ2 inh: -5.7*

Results for Cc1csc(-c2cnn(-c3ccccc3)c2NC(=O)c2ccc(C(F)(F)F)cc2)n1 ?
KCNQ2 enhance: -5.9; KCNQ2 inh: -5.9*
